Broadly, the inhibition is the drop in the measured response relative to a control, in per cent.

The source of these data is PubChem BioAssay AID1259343 (VanderVen Lab, College of Veterinary Medicine, Cornell …, 2017).

Among all 6,200 compounds or so, about 2,900 (47%) were called active. No stated cut-off is given here; in the data, active means inhibition above about 50%; inactive means the rest. The set was probably picked from earlier hits. Some of the results follow.

A short description of the experiment: Mycobacterium tuberculosis growth inhibition, primary screen (AID 1259343). To be noted: inhibition: at 10 µM, hits give high values; outcome: 10 uM.
`CC(C)Oc1ncc(C(=O)N2CCc3ccc(O)cc3C2)cc1Cl`: the inhibition was 33.5% (inactive). For `Cc1nonc1CN(C)C(=O)c1cc(COc2ccc(F)cc2Cl)on1` the value was 89.4% (active); for `CCOc1ccc(OCCCOc2ccc(Cl)cc2)cc1`, “inactive”; for `COc1ccc(Nc2c([N+](=O)[O-])ccc3c2=NC2(CCCCC2)N=3)cc1`, 47.2% (inactive).

Take `CSc1nsc(SCC2=NNC(=O)c3ccccc3O2)n1`: the inhibition was 101% (active). To `Cc1cc(C(=O)Nc2nc(C(C)(C)C)cs2)c(C)o1` belongs 60.2% (active); to `Cc1ccc(-c2noc(-c3ccc(Br)o3)n2)cc1`, 55.7% (active). For `C(=Nn1c(-c2ccccc2)csc1=NC1CCCCC1)c1ccccn1` the value was -31.1% (inactive); for `N#Cc1nc(C2CC2)oc1N1CCN(C(=O)Nc2ccccc2)CC1`, 21.4% (inactive); for `Cc1cc(CC(=O)NC2CC2c2ccc(Br)cc2)no1` (stereo not drawn), 13.2% (inactive).

Consider `COc1cccc(OCCN2CCN(c3ncnc4c3cnn4-c3ccccc3)CC2)c1`, for which the inhibition was 64% (active). To `Nc1nc(-c2cccs2)cs1` belongs 76% (active); to `O=C(NCc1ccco1)C12CC3CC(CC(C3)C1)C2`, 98.1% (active); to `CN(Cc1ccc2nsnc2c1)Cc1nc(-c2ccc3c(c2)OCO3)no1`, 84.1% (active).

As to `Cc1sc(NC(=O)c2ccc3c(c2)CC(C)N3S(C)(=O)=O)nc1-c1ccc(F)cc1` (stereo not drawn), the inhibition is 44.9% (inactive).

For `CC(Cc1ccccc1F)NCc1noc(-c2ccc3c(c2)OCO3)n1` (stereo not drawn), the inhibition is 59.5% (active). To `CNC(=O)NC(=O)C(C)Sc1nnc(SCC(C)C)s1` (stereo not drawn) belongs 89.7% (active).

In the case of `Cc1ccc(C=NNC(=S)NCCCN2CCOCC2)s1`, the inhibition was 102% (active).

On to `CCC(C)(C)C1CCC(=NNc2ccc([N+](=O)[O-])cc2)CC1` (stereo not drawn), for which the inhibition is 74.3% (active).

With `COc1cc(NC(=O)c2ccc3c(c2)NC(=O)C(C)S3)cc(OC)c1` (stereo not drawn), the inhibition was 31.5% (inactive). To `N#CC(C#N)=NNc1ccc2c(c1)OCO2` belongs 45.5% (inactive); to `Cc1ccc(NC(=O)c2ccc([N+](=O)[O-])s2)cc1`, 78.9% (active); to `COC(=O)c1ccc(-c2noc(CN3CCC(C(O)c4cccs4)CC3)n2)cc1` (stereo not drawn), 16.3% (inactive). For `c1cc2cc(CNc3nc(NCC4CC4)nc4ccsc34)ccc2o1` the value was 76.9% (active); for `CCCCS(=O)(=O)N(C)Cc1ccc(-c2ccc(Br)cc2)o1`, 83.2% (active); for `O=C(O)c1ccc2c(c1)CCN2C(=O)c1cnn(-c2ccccc2)c1`, 15.4% (inactive). `CCCOc1ccc(C2c3c(oc4ccc(C)cc4c3=O)C(=O)N2c2nccs2)cc1` (stereo not drawn): the inhibition is -18.8% (inactive). For the compound `O=C(c1ccc(Oc2ccccc2)cc1)C1CCCN(C(=O)c2cnsn2)C1` (stereo not drawn), the inhibition was 64.4% (active).

For `COCCCNc1ncnc2c1c(-c1ccccc1)cn2-c1ccc(OC)cc1`, the inhibition is 91.3% (active). For the compound `OCCN=Cc1cn(-c2ccccc2)nc1-c1ccc(Cl)cc1`, the inhibition was 59.3% (active).

Turning to `Cc1ccc(N2CCN(C(=O)C34CC5CC(CC(C5)C3)C4)CC2)cc1Cl`, the inhibition was 10.8% (inactive). For `O=C(CCc1ccccc1)C1CCCN(Cc2nc(-c3ccc(Cl)cc3)no2)C1` (stereo not drawn) the value was 73.2% (active); for `O=C(Nc1nccs1)c1ccc(COc2ccc(F)cc2)o1`, 29.5% (inactive). For `CCOc1nc(NC(C)c2ccccc2)ncc1Br` (stereo not drawn) the value was 28% (inactive). To `CC(C)(C)c1ncc(CNc2ccc(OCC(F)(F)F)nc2)s1` belongs 76.1% (active); to `Cc1ccc(OCCN(C)C(=O)CCc2nnc(CCc3c[nH]c4ccccc34)o2)cc1`, 44.4% (inactive). In the case of `Clc1ccc(CSc2nnc3nc[nH]n23)c(Cl)c1`, the inhibition was 90.4% (active). For `Cc1ccc(Nc2nc(N3CCN(Cc4ccccc4)CC3)nc3nccnc23)cc1Cl` the value was 19.4% (inactive); for `Clc1cccc(C2CCN(Cc3nc(COc4ccccc4)no3)C2)c1` (stereo not drawn), 92.9% (active). As to `O=C1OCC(CO)(CO)N=C1NNc1ccc(Cl)c(Cl)c1`, the inhibition was 87.5% (active). In the case of `Oc1c(Cl)cc(Cl)c(Cl)c1Cc1c(O)c(Cl)cc(Cl)c1Cl`, the inhibition was 102% (active). To `COc1ccc(-c2nnc(C(C)Nc3cccc4c3CCCC4)o2)cc1` (stereo not drawn) belongs 67.9% (active). To `Cc1c(/C=C/c2ccc(Br)cc2F)n[nH]c(=O)c1C#N` belongs 67% (active); to `Brc1ccccc1-c1nnc(SCc2nnc(-c3ccco3)o2)o1`, -32.1% (inactive).

In the case of `Cc1cc(C=C2Sc3ccccc3N2C)cc(C)[n+]1-c1ccccc1`, the inhibition was 41.1% (inactive). For `CC(C)(C)c1ccc(C(=O)Nc2nnc(-c3cccnc3)o2)cc1`, the inhibition is 97.4% (active). For `O=C(NN=CC=Cc1ccccc1)c1cc(C23CC4CC(CC(C4)C2)C3)[nH]n1` the value was 11.1% (inactive); for `COc1ccc(C2CCCN2C2=NCc3cnn(C(C)(C)C)c3N2)cc1` (stereo not drawn), 10% (inactive); for `COC(=O)c1ccc(NC(=O)c2ccc(Br)o2)cc1`, 83.8% (active).

In the case of `COc1ccc(Br)cc1C=Cc1ccc2cccc(O)c2n1`, the inhibition was 17.6% (inactive). To `Cc1cc(OCC2CN(C(=O)c3ccc(C#N)cc3F)CCO2)ccc1Cl` (stereo not drawn) belongs 5.04% (inactive); to `N=C1C=CC(=C(c2cccc(N)c2)c2cccc(N)c2)C=C1`, 68.4% (active); to `Cc1cc(C)c2nc(N3CCNCC3)sc2c1`, 97.1% (active). For `c1ccc(CSc2ncnc3c2nnn3Cc2ccccc2)cc1` the value was -43.1% (inactive); for `CN1C(=O)C(=Cc2cccc(OCc3ccccc3Cl)c2)C(=O)N(C)C1=O`, 14.1% (inactive). For `O=C(CC1CC2CCC1C2)N1CCN(c2ccccc2O)CC1` (stereo not drawn) the value was 85.9% (active); for `Cc1cn2nc(NC3CCc4ccccc43)sc2n1` (stereo not drawn), 41.4% (inactive); for `COc1ccc2cc(CN(C)c3ccc(C#N)cn3)ccc2c1`, 19.4% (inactive).

With `O=c1[nH]n(-c2ccc([N+](=O)[O-])cc2)c(=O)c2ccccc12`, the inhibition was 90% (active).

For the compound `C=CCN=c1scc(-c2ccc(C)c(C)c2)n1N=Cc1cccnc1`, the inhibition was -28% (inactive).

On to `Clc1c(CSc2nc3ccccc3s2)nc2ncccn12`, for which the inhibition was 77.3% (active).

On to `O=C(Nc1ccccc1)c1cc(C2CCCN(C(=O)C/C=C/c3ccccc3)C2)on1` (stereo not drawn), for which the inhibition was 43% (inactive). For `COCC(C)NC(=O)c1ccc(CSc2ccccc2)o1` (stereo not drawn) the value was -22.4% (inactive). For `Cc1ccc(N2C(=O)N(CCOc3cccc(Br)c3)C(=O)C2C)cc1` (stereo not drawn) the value was 27.6% (inactive). To `N#Cc1c(Cl)cccc1NCC1CN(Cc2ccccc2)CCO1` (stereo not drawn) belongs 57.3% (active); to `CC1(C)C2CCC1(C)C(NS(=O)(=O)Cc1ccccc1)C2` (stereo not drawn), 7.59% (inactive).

Take `S=c1[nH]c(-c2ccccc2)c(-c2ccccc2)[nH]1`: the inhibition is 18.6% (inactive).

With `NC(Cc1ccc(Cl)cc1)c1csc(Nc2ccc(-c3ccccc3)nn2)n1` (stereo not drawn), the inhibition was 91.2% (active). To `O=c1c(Oc2ccc(Cl)cc2)coc2cc(O)ccc12` belongs 33.2% (inactive); to `COc1cc(C)c(CN(C)C(=O)CCl)cc1OC`, -15.9% (inactive). For `FC(F)Sc1ccc(NC(=S)NN2CCCCC2)cc1`, the inhibition is 28.6% (inactive). On to `COCc1ccc(C(=O)N2CCCC(Nc3ccc(C(C)C)cc3)C2)s1` (stereo not drawn), for which the inhibition was 21.9% (inactive). On to `Cc1c(C(=O)OCC(C)C)[nH]c2c1C(=O)CCC2`, for which the inhibition was 60.5% (active). To `O=C(c1cc(Br)cc(Br)c1)N1CCCCCC1` belongs -4.59% (inactive). To `Cc1cc(C)c(CN2CCC(CO)(CCOc3ccccc3)CC2)cc1C` belongs 17.3% (inactive). For `O=C(NCCc1ccc(Cl)cc1)N1CCN(c2ccccc2)CC1`, the inhibition is 13.3% (inactive). To `O=Cc1ccc(-c2ccc(Cl)cc2Cl)[nH]1` belongs 91.2% (active); to `Fc1ccc(N2CCN(C[C@H]3CN4CC[C@H]3C[C@@H]4CNC(=S)Nc3ccc(-n4cccn4)cc3)CC2)cc1`, 95.6% (active); to `COC(=O)CNC(=O)c1ccc([N+](=O)[O-])o1`, 44.5% (inactive). For `Cc1cc(C)cc(NC(=O)c2c[nH]c3c(c(C)nn3-c3ccccc3)c2=O)c1` the value was 45.9% (inactive); for `CCn1nnc2c(N3CCC(Cc4ccccc4)CC3)ncnc21`, 75.6% (active); for `COc1ccc(C=C2N=C(c3cccc(F)c3)OC2=O)cc1`, 3.76% (inactive). Turning to `OCC1(Cc2ccccc2F)CCCN(Cc2nc(-c3ccccc3)cs2)C1` (stereo not drawn), the inhibition was 13.4% (inactive).

As to `CCCCc1noc(CNc2cc(C(=O)NCC(F)(F)F)ccc2C)n1`, the inhibition is 46.7% (inactive). For `Oc1ccc2[nH]c(-c3ccccc3)nc2c1CN1CCCCC1` the value was 13.3% (inactive). To `Nc1nc(Cl)nc2c1ncn2[C@@H]1O[C@H](CO)[C@@H](O)[C@H]1O` belongs 80.5% (active); to `CCc1cc(=O)[nH]c(-n2nc(C)cc2NC(=O)Cc2ccc(OC)cc2)n1`, 101% (active); to `O=C(CCC(F)(F)F)N1CCCC(CCc2ccc(F)cc2F)C1` (stereo not drawn), 66% (active). For `Cc1sc(NC(=O)CC(C)(C)CC(=O)Nc2sc(C)c(C)c2C(=O)O)c(C(=O)O)c1C` the value was 29.4% (inactive).

Turning to `O=c1cnnc(SCc2ccc(C(F)(F)F)cc2)[nH]1`, the inhibition was 84.2% (active).

For `O=C1CSC2=NCN(c3ccc(I)cc3)CN12`, the inhibition is 63.4% (active). Regarding `COc1ccc2c(=O)c3c(oc2c1)C(=O)N(c1nccs1)C3c1ccccc1` (stereo not drawn), the inhibition is 11.9% (inactive). For the compound `O=[N+]([O-])c1ccc(NN=C2CCCCCCC2)cc1`, the inhibition is 88.4% (active). To `CCCCN=C1NN=C(C23CC4CC(CC(C4)C2)C3)C(C)S1` (stereo not drawn) belongs 82.7% (active); to `COCCOc1nc(-c2ccc(C(F)(F)F)cc2)n(-c2ccc(NC(=O)C(Cl)c3ccccc3)cc2)n1` (stereo not drawn), 19.5% (inactive); to `COc1ccc(CCC(=O)Nc2cc(C)nn2-c2nc(C)cc(=O)[nH]2)cc1`, 101% (active). For `COc1ccc(-c2nnn(CC(=O)Nc3ccc(C)c(F)c3)n2)cc1OC` the value was 86.6% (active); for `CC(C)c1ccc(NC=C2C(=O)OC(C)(C)OC2=O)cc1`, 85.2% (active); for `O=C(NCc1cccs1)c1cc(Br)ccc1F`, 83.2% (active). To `COc1c(F)cc(NS(=O)(=O)N(C)Cc2ccccc2)cc1F` belongs 31.6% (inactive).

As to `COc1ccc(/C=C/C(=O)c2cc(O)ccc2O)cc1`, the inhibition was 97.6% (active). To `O=C(OC1CCCC1)c1ccc(NC(=O)C2COCCO2)cc1` (stereo not drawn) belongs 84.8% (active). For `O=C1CNC(=S)N1c1ccc(Cl)cc1` the value was -2.04% (inactive).
